# Test results: PubChem BioAssay (NCI)
# This is part of a sample that, as a whole, favours compounds with a hit. Of some 79,000 tested, about 15% had one in any assay. A number with no mark means an inactive call. Calls of active or inactive are those of the source. No stated cut-off is given here; in the data, active means growth inhibition above about 70%; inactive means the rest.
# Columns and labels:
# [1] = NCI Yeast Anticancer Drug Screen. Data for the rad52 strain (AID 147);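 further: 0% = growth of vehicle-treated control cultures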; conditions: S. cerevisiae rad52 mutant growth inhibition, active compounds read high
# Summary of the method: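 Read-out: growth inhibition versus vehicle-treated controls. Cells were a DNA repair-deficient yeast strain treated with compounds.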
# [2] = NCI Yeast Anticancer Drug Screen. Data for the wt1 strain (AID 149);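 further: 0% = growth of vehicle-treated wt1 cultures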; conditions: S. cerevisiae wt1 strain (SPY 50644) growth inhibition, active compounds read high
# Summary of the method: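 The wt1 strain was treated with compounds, and growth was compared with vehicle-treated cultures to give inhibition.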
# [3] = NCI Yeast Anticancer Drug Screen. Data for the rad50EPP+ strain (AID 151);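 further: 0% = growth of vehicle-treated control cultures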; conditions: S. cerevisiae rad50 mutant strain, active compounds read high
# Summary of the method: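 Growth inhibition read against vehicle controls in rad50EPP+ yeast, a strain altered in DNA damage repair, after compound exposure.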
# [4] = NCI Yeast Anticancer Drug Screen. Data for the rad50 strain (AID 155);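 further: 0% = growth of vehicle-only cultures of the same strain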; conditions: S. cerevisiae rad50 strain growth inhibition, active compounds read high
# Summary of the method: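 Cells are treated with compound, grown, and their growth is then scored against vehicle-only cultures of the same repair-deficient yeast strain.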
# [5] = NCI Yeast Anticancer Drug Screen. Data for the mec2-1 strain (AID 157); conditions: S. cerevisiae mec2-1 strain, active compounds read high
# Summary of the method: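 Yeast mec2-1 mutant treated with compound. Readout: growth inhibition vs vehicle controls.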
# [6] = NCI Yeast Anticancer Drug Screen. Data for the sgs1 mgt1 strain (AID 161);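 further: 0% = growth of cultures given vehicle only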; conditions: S. cerevisiae sgs1 mgt1 strain, active compounds read high
# Summary of the method: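 Inhibition of yeast growth, normalised to vehicle-treated controls, is reported for a strain bearing genetic alterations in DNA damage repair.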
# [7] = NCI Yeast Anticancer Drug Screen. Data for the CLN2oe strain (AID 163);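 further: 0% = growth of vehicle-only control cultures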; conditions: S. cerevisiae CLN2oe strain, active compounds read high
# Summary of the method: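 Read-out: yeast growth inhibition, expressed relative to vehicle-only controls. The strain bears an engineered cell-cycle alteration.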
# [8] = NCI Yeast Anticancer Drug Screen. Data for the cln2 rad14 strain (AID 165);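 further: 0% = growth equal to vehicle treated cultures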; conditions: S. cerevisiae cln2 rad14 strain, active compounds read high
# Summary of the method: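 cln2 rad14 yeast strain; compound exposure; growth inhibition read vs vehicle controls.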
# [9] = NCI Yeast Anticancer Drug Screen. Data for the bub3 strain (AID 167); conditions: S. cerevisiae bub3 mutant strain, active compounds read high
# Summary of the method: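 Part of a panel of yeast mutants defective in DNA damage repair or cell cycle regulation. Each strain is grown with compound, and inhibition is calculated relative to solvent-treated cultures.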
# [10] = NCI Yeast Anticancer Drug Screen. Data for the wt2 strain (AID 169);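 further: 0% = growth of vehicle-treated yeast cultures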; conditions: S. cerevisiae wt2 strain growth inhibition, active compounds read high
# Summary of the method: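 Read-out: growth inhibition versus vehicle-treated control cultures after compound exposure of the yeast strain.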
# [11] = NCI Yeast Anticancer Drug Screen. Data for the mlh1 strain (AID 171);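 further: 0% = growth of vehicle-treated control cultures of the same strain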; conditions: S. cerevisiae mlh1 strain growth inhibition, active compounds read high
# Summary of the method: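 Read-out: growth inhibition versus vehicle controls. Strain: engineered yeast with a defined DNA repair or cell cycle defect, compound-treated.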
# [12] = NCI Yeast Anticancer Drug Screen. Data for the sgs1 strain (AID 173);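 further: 0% = growth of vehicle-only control cultures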; conditions: S. cerevisiae sgs1 mutant, active compounds read high
# Summary of the method: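 Read-out: yeast growth inhibition relative to vehicle controls, following compound exposure of a strain with a defined DNA repair/cell cycle alteration.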
# [13] = NCI Yeast Anticancer Drug Screen. Data for the mlh1 rad18 strain (AID 175); conditions: S. cerevisiae mlh1 rad18 strain growth inhibition, active compounds read high
# Summary of the method: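 Yeast w/ defined DNA-repair lesions; compound exposure; growth vs vehicle controls → % inhibition.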
# [14] = NCI Yeast Anticancer Drug Screen. Data for the rad18 strain (AID 177); conditions: S. cerevisiae rad18 mutant growth inhibition, active compounds read high
# Summary of the method: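 Readout: growth inhibition vs vehicle controls. Cells: genetically altered yeast strain, DNA repair defect.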
# [15] = NCI Yeast Anticancer Drug Screen. Data for the rad14 strain (AID 159);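 further: 0% = growth of vehicle-treated control cultures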; conditions: S. cerevisiae rad14 strain growth inhibition, active compounds read high
# Summary of the method: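 Readout: yeast growth inhibition, referenced to vehicle-only cultures. Strain bears a defined alteration in DNA damage repair.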
# [16] = at 5.0 µM (retest, dose inferred, filed as 0.5)
# [17] = at 50.0 µM (retest, dose inferred, filed as 5.0)
smiles,measurement,setting,value
CCc1[nH]nc(C(N)=O)c1N=NN(C)C,growth inhibition,[1]; at 1.2 µM,3%
same,growth inhibition,[1]; at 3.7 µM,20%
same,growth inhibition,[1]; at 11.0 µM,66%
same,growth inhibition,[1]; at 33.0 µM,97% (active)
same,growth inhibition,[1]; at 100.0 µM,97% (active)
same,growth inhibition,[2]; at 1.2 µM,-6%
same,growth inhibition,[2]; at 3.7 µM,-4%
same,growth inhibition,[2]; at 11.0 µM,-7%
same,growth inhibition,[2]; at 33.0 µM,-5%
same,growth inhibition,[2]; at 100.0 µM,1%
same,growth inhibition,[3]; at 1.2 µM,0%
same,growth inhibition,[3]; at 3.7 µM,12%
same,growth inhibition,[3]; at 11.0 µM,27%
same,growth inhibition,[3]; at 33.0 µM,69%
same,growth inhibition,[3]; at 100.0 µM,95% (active)
same,growth inhibition,[4]; at 1.2 µM,-4%
same,growth inhibition,[4]; at 3.7 µM,5%
same,growth inhibition,[4]; [16],-118%
same,growth inhibition,[4]; at 11.0 µM,49%
same,growth inhibition,[4]; at 33.0 µM,90% (active)
same,growth inhibition,[4]; [17],85% (active)
same,growth inhibition,[4]; at 50.0 µM,90.1% (active)
same,growth inhibition,[4]; at 100.0 µM,97% (active)
same,growth inhibition,[5]; at 1.2 µM,3%
same,growth inhibition,[5]; at 3.7 µM,-1%
same,growth inhibition,[5]; [16],-46%
same,growth inhibition,[5]; at 11.0 µM,7%
same,growth inhibition,[5]; at 33.0 µM,25%
same,growth inhibition,[5]; [17],11%
same,growth inhibition,[5]; at 50.0 µM,17.7%
same,growth inhibition,[5]; at 100.0 µM,94% (active)
same,growth inhibition,[6]; [16],-57%
same,growth inhibition,[6]; [17],14%
same,growth inhibition,[6]; at 50.0 µM,12.8%
same,growth inhibition,[7]; at 1.2 µM,-2%
same,growth inhibition,[7]; at 3.7 µM,-3%
same,growth inhibition,[7]; at 11.0 µM,0%
same,growth inhibition,[7]; at 33.0 µM,1%
same,growth inhibition,[7]; at 100.0 µM,18%
same,growth inhibition,[8]; [16],-53%
same,growth inhibition,[8]; [17],-35%
same,growth inhibition,[8]; at 50.0 µM,21.1%
same,growth inhibition,[9]; at 1.2 µM,-9%
same,growth inhibition,[9]; at 3.7 µM,-5%
same,growth inhibition,[9]; [16],-66%
same,growth inhibition,[9]; at 11.0 µM,-3%
same,growth inhibition,[9]; at 33.0 µM,-6%
same,growth inhibition,[9]; [17],-84%
same,growth inhibition,[9]; at 50.0 µM,-15.4%
same,growth inhibition,[9]; at 100.0 µM,14%
same,growth inhibition,[10]; at 1.2 µM,-1%
same,growth inhibition,[10]; at 3.7 µM,0%
same,growth inhibition,[10]; at 11.0 µM,-1%
same,growth inhibition,[10]; at 33.0 µM,0%
same,growth inhibition,[10]; at 100.0 µM,11%
same,growth inhibition,[11]; at 1.2 µM,4%
same,growth inhibition,[11]; at 3.7 µM,-4%
same,growth inhibition,[11]; at 11.0 µM,-2%
same,growth inhibition,[11]; at 33.0 µM,6%
same,growth inhibition,[11]; at 100.0 µM,21%
same,growth inhibition,[12]; at 1.2 µM,0%
same,growth inhibition,[12]; at 3.7 µM,-5%
same,growth inhibition,[12]; at 11.0 µM,15%
same,growth inhibition,[12]; at 33.0 µM,53%
same,growth inhibition,[12]; at 100.0 µM,88% (active)
same,growth inhibition,[13]; [16],-126%
same,growth inhibition,[13]; [17],1%
same,growth inhibition,[13]; at 50.0 µM,70.7% (active)
same,growth inhibition,[14]; at 1.2 µM,1%
same,growth inhibition,[14]; at 3.7 µM,6%
same,growth inhibition,[14]; at 11.0 µM,28%
same,growth inhibition,[14]; at 33.0 µM,85% (active)
same,growth inhibition,[14]; at 100.0 µM,96% (active)
O=S1(=O)c2ccccc2N=C(c2ccccc2Cl)CC1c1ccc(F)cc1 (stereo unspecified),growth inhibition,[2]; at 1.2 µM,0%
same,growth inhibition,[2]; at 3.7 µM,-4%
same,growth inhibition,[2]; at 11.0 µM,25%
same,growth inhibition,[2]; at 33.0 µM,36%
same,growth inhibition,[2]; at 100.0 µM,8%
same,growth inhibition,[3]; at 1.2 µM,-23%
same,growth inhibition,[3]; at 3.7 µM,-22%
same,growth inhibition,[3]; at 11.0 µM,0%
same,growth inhibition,[3]; at 33.0 µM,15%
same,growth inhibition,[3]; at 100.0 µM,24%
same,growth inhibition,[4]; at 1.2 µM,-39%
same,growth inhibition,[4]; at 3.7 µM,-34%
same,growth inhibition,[4]; [16],-7%
same,growth inhibition,[4]; at 11.0 µM,-18%
same,growth inhibition,[4]; at 33.0 µM,17%
same,growth inhibition,[4]; [17],29%
same,growth inhibition,[4]; at 50.0 µM,18.3%
same,growth inhibition,[4]; at 100.0 µM,13%
same,growth inhibition,[5]; at 1.2 µM,-52%
same,growth inhibition,[5]; at 3.7 µM,-27%
same,growth inhibition,[5]; [16],-22%
same,growth inhibition,[5]; at 11.0 µM,-29%
same,growth inhibition,[5]; at 33.0 µM,0%
same,growth inhibition,[5]; [17],-10%
same,growth inhibition,[5]; at 50.0 µM,-10.2%
same,growth inhibition,[5]; at 100.0 µM,-27%
same,growth inhibition,[15]; at 1.2 µM,-32%
same,growth inhibition,[15]; at 3.7 µM,-47%
same,growth inhibition,[15]; at 11.0 µM,-25%
same,growth inhibition,[15]; at 33.0 µM,-3%
same,growth inhibition,[15]; at 100.0 µM,-6%
same,growth inhibition,[6]; [16],-5%
same,growth inhibition,[6]; [17],-8%
same,growth inhibition,[6]; at 50.0 µM,61%
same,growth inhibition,[7]; at 1.2 µM,-9%
same,growth inhibition,[7]; at 3.7 µM,-8%
same,growth inhibition,[7]; at 11.0 µM,-10%
same,growth inhibition,[7]; at 33.0 µM,-1%
same,growth inhibition,[7]; at 100.0 µM,-13%
same,growth inhibition,[8]; [16],17%
same,growth inhibition,[8]; [17],16%
same,growth inhibition,[8]; at 50.0 µM,31.5%
same,growth inhibition,[9]; at 1.2 µM,-4%
same,growth inhibition,[9]; at 3.7 µM,-16%
same,growth inhibition,[9]; [16],-20%
same,growth inhibition,[9]; at 11.0 µM,-5%
same,growth inhibition,[9]; at 33.0 µM,-2%
same,growth inhibition,[9]; [17],56%
same,growth inhibition,[9]; at 50.0 µM,3.25%
same,growth inhibition,[9]; at 100.0 µM,13%
same,growth inhibition,[10]; at 1.2 µM,-6%
same,growth inhibition,[10]; at 3.7 µM,-8%
same,growth inhibition,[10]; at 11.0 µM,-20%
same,growth inhibition,[10]; at 33.0 µM,7%
same,growth inhibition,[10]; at 100.0 µM,25%
same,growth inhibition,[11]; at 1.2 µM,-17%
same,growth inhibition,[11]; at 3.7 µM,-10%
same,growth inhibition,[11]; at 11.0 µM,-8%
same,growth inhibition,[11]; at 33.0 µM,13%
same,growth inhibition,[11]; at 100.0 µM,7%
same,growth inhibition,[12]; at 1.2 µM,-7%
same,growth inhibition,[12]; at 3.7 µM,8%
same,growth inhibition,[12]; at 11.0 µM,-15%
same,growth inhibition,[12]; at 33.0 µM,17%
same,growth inhibition,[12]; at 100.0 µM,33%
same,growth inhibition,[13]; [16],-26%
same,growth inhibition,[13]; [17],81% (active)
same,growth inhibition,[13]; at 50.0 µM,72.5% (active)
same,growth inhibition,[14]; at 1.2 µM,-3%
same,growth inhibition,[14]; at 3.7 µM,2%
same,growth inhibition,[14]; at 11.0 µM,18%
same,growth inhibition,[14]; at 33.0 µM,36%
same,growth inhibition,[14]; at 100.0 µM,22%
